D1 PAM: Potentiators of Human D1 Dopamine Receptor: qHTS; D(1A) dopamine receptor (Homo sapiens), P21728; HEK293 TREx D1 cells, calcium flux, dopamine EC20 potentiation; potentiation, % at 10 µM; 360,000 compounds, 0.036% hits; AID 504651, 2011; in the data active = potentiation above about 30%; note: 0% is about no effect
Target sequence (P21728 whole entry, looked up): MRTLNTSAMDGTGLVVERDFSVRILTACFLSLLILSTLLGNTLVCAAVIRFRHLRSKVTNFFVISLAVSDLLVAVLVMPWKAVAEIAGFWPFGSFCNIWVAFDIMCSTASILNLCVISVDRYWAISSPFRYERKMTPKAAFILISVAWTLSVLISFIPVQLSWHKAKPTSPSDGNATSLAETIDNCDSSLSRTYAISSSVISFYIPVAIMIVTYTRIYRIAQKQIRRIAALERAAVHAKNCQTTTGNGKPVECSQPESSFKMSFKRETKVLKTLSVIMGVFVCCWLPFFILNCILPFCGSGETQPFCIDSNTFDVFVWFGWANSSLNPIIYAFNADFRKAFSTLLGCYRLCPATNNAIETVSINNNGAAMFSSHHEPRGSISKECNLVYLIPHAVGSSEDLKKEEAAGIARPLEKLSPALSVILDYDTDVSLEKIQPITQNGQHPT
D1 agonist: Allosteric Agonists of the Human D1 Dopamine Receptor: qHTS; AID 504660, 2011; D(1A) dopamine receptor (Homo sapiens), P21728; HEK293 T-REx D1 cells, calcium flux, agonist mode; activation, % at 2 µM; 360,000 compounds, 1% hits; in the data active = activation above about 30%; note: 0% is about no effect
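Agonism was scored from calcium flux recorded over 180 s (1 read/s) after pintool compound addition, following a 10-cycle baseline. Cells were inducible force-coupled HEK293 TREx D1, plated overnight at 30 C and loaded with no-wash calcium dye.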
D1 antag: Antagonist of Human D 1 Dopamine Receptor: qHTS; D(1A) dopamine receptor (Homo sapiens), P21728; HEK293 TREx D1 cells, calcium flux, dopamine EC80; active compounds read low; activity change, negative = inhibition, % at 10 µM; 360,000 compounds, 3.2% hits; in the data active = activity change below about -30%; note: % is set by controls: 0 for no effect and ±100 for the full control effect
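Tetracycline-induced HEK293 T-REx cells with force-coupled D1 receptor were loaded with a no-wash calcium dye. Compound was added after a 10 s baseline and read kinetically for 180 s; EC80 dopamine was then added and calcium flux followed another 180 s.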
D3 ag: qHTS of D3 Dopamine Receptor Agonist: qHTS; max activation, %; D(3) dopamine receptor (Homo sapiens), P35462; D3R DiscoveRx beta-arrestin cells, luminescence, 90 min; 410,000 compounds, 0.58% hits; in the data active = max activation above about 30%; note: 0% is about no effect
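Agonist mode: compounds and dopamine controls were applied to plated cells for 90 min at 37 degrees C after an overnight attachment at 1500 cells/well. Luminescent read-out followed 30 - 60 minutes at room temperature with DiscoveRx detection reagent.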
Chronic BCR inh: qHTS Assay to Find Inhibitors of Chronic Active B-Cell Receptor Signaling; AID 493014, 2011; ABC-DLBCL IkBa-CBG/CBR reporter, luminescence ratio, 4 h; Potency, µM (series often up to 46.1 µM), for inactives: at the top dose activity change, negative = inhibition, usual class: inhibitors; 340,000 compounds, 0.05% hits; active = well fitted inhibition curve with a large enough effect in the signal ratio, with a control signal flat, not every such curve was filed as active; inconclusive = small, poorly fitted or top-dose-only effect, or effect the other way, or a change in a side signal; the % refers to the signal ratio;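 note: potency is the fitted concentration of half-maximal effect; plate controls were basal doxycycline-induced cells for no effect and cells given 10 µM MG132 for full effect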
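Concentration-response series (up to 46 uM) were applied to TMD8 dual-reporter cells for 4 h at 37C with doxycycline. Green/red ratio, after filter-overlap correction, defined %Activity; red signal alone was normalised to basal cells and zero luminescence.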
DRD3 antagonist: qHTS of D3 Dopamine Receptor Antagonist: qHTS. 360,000 compounds, 2.5% hits. D(3) dopamine receptor (Homo sapiens), P35462. max response, negative = inhibition, %. AID 652054, 2013. D3R cells, DiscoveRx beta-arrestin luminescence, antagonist mode; active compounds read low; in the data active = max response below about -50%; inconclusive = no clear call, values can overlap the other calls; note: % is set by controls: 0 for no effect and ±100 for the full control effect
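Cells expressing the human receptor were seeded at 1500 cells/well, incubated overnight at 37 degrees C in 5% CO2, then exposed to library compounds with dopamine controls for 90 minutes at 37 degrees C before luminescent detection.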
Starred values were filed as active, the others as inactive; u = inconclusive; x = no result given; ! = not active in a repeat. The list is not random: actives were taken first. Their share in the collection is about 6%.

SMILES	D1 PAM	D1 agonist	D1 antag	D3 ag	Chronic BCR inh	DRD3 antagonist
CSc1ccc(CN2CCCC(CO)(Cc3ccccc3)C2)cc1 (centres undefined)	1	7	-7	-4	15%	-67*
COc1cc(Nc2nc3c(S(=O)(=O)c4cccc(Cl)c4)nnn3c3ccsc23)cc(OC)c1	-2	0	-1	7	x	x
O=C(Nc1ccc(/C=C/c2nc3ccccc3o2)cc1)c1c(F)cccc1F	-10	8	-42*	5	u	12
CN(C)C=Nc1c(Br)cc(Br)c2nonc12	6	415*	-74*	13	-1%	30
COc1ccc(C(=S)N2CCN(c3cccc(Cl)c3)CC2)cc1	-2	2	-33*!	-19	u	-27
CSc1ccc(CCNC(=O)CCCn2nc(C)c3sc4ccccc4c3c2=O)cc1	-1	8	-69*	5	x	x
O=C(NCc1cccnc1)Nc1ccc(Cl)cc1Cl	2	3	5	2	1%	-9
Cn1nnnc1Sc1ncnc2scc(-c3ccccc3F)c12	-2	0	14	x	x	x
O=C(c1cccc2ccccc12)N1CCC(N2CCN(c3ccccc3)CC2)CC1	-2	0	6	75*	u	-58*
CC(C)=CCC[C@](C)(O)C1CC[C@]2(C)C1[C@H](O)CC1[C@@]3(C)CC[C@H](O[C@@H]4O[C@H](CO)[C@@H](O)[C@H](O)[C@H]4O[C@@H]4O[C@H](CO)[C@@H](O)[C@H](O)[C@H]4O)C(C)(C)C3CC[C@]12C (some centres undefined)	x	x	x	-19	u	-61*
Cc1ccccc1OCC(=O)OCC(=O)c1ccc(OCc2ccccc2)cc1	-4	55*	16	3	-2%	-3
O=C(Nc1ccc2nc(SCC(=O)N3CCCC3)sc2c1)c1cccc(Br)c1	0	5	9	10	x	x
CC1(C(=O)Nc2cccc3cccnc23)CCN1C(=O)Cc1ccc(Cl)cc1Cl (centres undefined)	x	x	x	5	x	0
COC(=O)c1sccc1NC(=O)Nc1cccc([N+](=O)[O-])c1	-4	5	-38*	-2	0%	2
CCOC(=O)CC(/C(C)=N\O)c1ccccc1 (centres undefined)	1	1	-75*	7	1%	32
CCOC(=O)c1sc2nc(C)n(CC(=O)Nc3cccc(Cl)c3)c(=O)c2c1C	1	0	-6	-4	x	x
CSc1ccc(CNCCCSc2ncccn2)cc1	-1	5	27	-9	u	u
O=NN(CCF)C(=O)NC1CCS(=O)(=O)CC1	x	x	x	-3	x	1
Cc1ccc(NC(=O)CN(C)C(=O)CSc2nc(C)cs2)cc1	6	-1	5	-18	0%	-62*
CC1=C(C(=O)N(C)C)CC(CC(=O)NCCCN(C)C)C(=O)N1CCCN1CCCC1=O (centres undefined)	x	x	x	9	x	10
CCN1C(=O)[C@H]2[C@@H](c3ccc(C(F)(F)F)cc3)N[C@]3(CCCN(Cc4ccccc4)C3=O)[C@H]2C1=O	x	x	x	3	x	-30
CNC(=S)N(Cc1ccc(OC)cc1)C1CC(=O)N(c2ccc(C(=O)OC)cc2)C1=O (centres undefined)	2	1	1	x	-12%	x
COc1cccc(NC(=S)N2CCCC2c2ccc(OC)c(OC)c2)c1 (centres undefined)	-5	-1	-61*	1	u	-20
CC(C)OC(=O)c1c(NS(=O)(=O)c2ccccc2)sc2c1CCCC2	1	7	-21	-2	19%	-89*
O=C(Nn1c(O)c(C=C2N=c3ccccc3=N2)sc1=S)c1ccccc1Cl	-1	1	-4	-2	u	-55*
SMILES	D1 PAM	D1 agonist	D1 antag	D3 ag	Chronic BCR inh	DRD3 antagonist
Cc1ccc(NC(=S)NC2CC3CCC(C2)N3Cc2ccco2)c(C)c1 (centres undefined)	-7	6	-43*	-15	2%	-10
CCOC(=O)C1CCN(C(=O)CSc2cc(=O)n(CC)c3ccccc23)CC1	2	-3	-4	-22	u	-79*
COc1ccccc1CNc1ncc(-c2ccc(F)cc2)n1C	-8	6	-62*	-13	u	-16
CC1CCN(CC(=O)Nc2cccc([N+](=O)[O-])c2)CC1	-1	0	-1	-58	-1%	-58*
COc1ccc(C2c3c(n(C)c4ccccc34)C(=O)N2CC(=O)Nc2ccccc2Cl)cc1 (centres undefined)	-3	19	-25	-3	x	x
Cc1nc2c(OCc3ccc(C(F)(F)F)cc3)cccn2c1N(C)CC1CC1	x	x	x	-28	x	-99*
CN(C)S(=O)(=O)c1ccc(C(=O)OCc2nnc(-c3ccccc3)o2)cc1	4	9	-17	5	u	-7
CCCN1CCC(N2CCN(c3cccc(C(F)(F)F)c3)CC2)CC1	-6	10	-20	-27	u	u
COCCNc1nc(NCc2cccc(Cl)c2)c2cnn(C)c2n1	0	5	-6	12	x	x
Cc1ccccc1CCNC(=O)c1cc2ccccn2n1	-4	2	-8	-8	x	x
Cc1cc(C)c(NS(=O)(=O)c2ccccc2)c(C)c1NS(=O)(=O)c1ccccc1	x	x	x	11	x	13
Cc1c(CNC(C)CCc2ccccc2)c(C(=O)O)c(C)n1Cc1ccc(F)cc1Cl (centres undefined)	2	-1	-13	3	x	x
CCc1nc2c(OCc3ccccc3C(=O)OC)cccn2c1N(C)C(=O)CC(C)C	x	x	x	-7	x	0
CCOc1cc(/C=C/c2ccc3cccc([N+](=O)[O-])c3n2)ccc1O	0	0	3	-3	u	u
Cn1c(SCc2ccccc2F)nc2c([nH]c3ccccc32)c1=O	-5	1	-2	-8	x	x
COc1ccc(OCC(=O)N2CCN(C(=O)c3ccco3)CC2)cc1	-1	2	-6	-6	4%	-54*
